We go through 25 molecules from ChEMBL document CHEMBL1157539, “Thousands of chemical starting points for antimalarial lead identification” (Nature, 2010).

The campaign covered roughly 13,000 compounds. Fewer than 10 showed an effect of 50% or more. Not all results are given here.

In this assay the test system is Plasmodium falciparum. Briefly: GSK_TCMDC: Inhibition of Plasmodium falciparum 3D7 LDH activity, using an LDH reporter assay. Test compounds present at 2uM. Format: functional, organism-based. In general terms: A reporter such as luciferase makes a cellular process visible.
As a reminder, the inhibition is the drop in the measured response relative to a control, in per cent. Low values mean little suppression, high ones strong suppression. `c1ccc(-c2ccc(-c3csc(Nc4ccncc4)n3)cc2)cc1` showed an inhibition of 3%.
`Cc1ccc2nc(C)cc(N/N=C/c3ccc([N+](=O)[O-])o3)c2c1` registered an inhibition of 0%.
Next, `O=C(Nc1ccsc1)Nc1cccc(-c2cccc(-c3nc4cc(F)ccc4[nH]3)c2)c1`: 2%.
The molecule `OCC(c1ccccc1)n1c(COc2ccc(Cl)cc2)nc2c(OCCCN3CCCCC3)cccc21` (stereo not given) returned an inhibition of 0%.
`CCN1CCC(N(Cc2ccc(-c3ccc(C(F)(F)F)cc3)cc2)C(=O)Cn2c(CCc3cccc(F)c3F)cc(=O)c3c2CCCC3)CC1`: the inhibition was 0%.
In the case of `COc1ccc2c(NN=Cc3cccc(F)c3)ccnc2c1`, the inhibition is 0%.
Turning to `N#Cc1ccc(N2CCN(Cc3cccc(-c4ccc(-c5nc6cc(C(F)(F)F)ccc6[nH]5)cc4)c3)CC2)nc1`, the inhibition came out at 0%.
Molecule `Nc1nc(N)c2c(ccc3[nH]c(-c4ccccc4Cl)nc32)n1` returned an inhibition of 0%.
Consider `C=CCc1cccc(OC)c1OCCCON1C(=N)N=C(N)NC1(C)C`, for which the inhibition was found to be 0%.
`CC(C)CCn1c(Sc2ccc(C#N)c([N+](=O)[O-])c2)nnc1-c1ccc(Cl)cc1` registered an inhibition of 0%.
Next, `Cc1n[nH]c2ccc(-c3ccc4nccc(N5CCC(N)CC5)c4c3)cc12`: 0%; `CCOc1ccc2c(=NN=Cc3ccccc3F)cc(C)[nH]c2c1`: 0%; `COc1cc(CN=C(S)NN=C(C)c2ccccn2)cc(OC)c1OC`: 0%.
On to `COc1ccc2c(c1)CC(C)(C)NC2CCCCCCCCC1NC(C)(C)Cc2cc(OC)ccc21` (stereo not given), for which the inhibition stood at 0%.
Turning to `CCCC(=O)c1cnc2c(OCCCc3c[nH]cn3)cccc2c1Nc1c(C)cccc1C`, the inhibition stood at 3%.
Next, `CC[C@H](N/C(=N\c1ccc(-c2ccccc2)cc1)Nc1ccc(C#N)cc1O)c1ccccc1`: 4%; `COc1c(Br)cc(Br)cc1-c1ccc(CN2CC3CCC2CC3)[nH]1`: 0%; `CCCCCCN1CCC(NCc2ccc(Cl)cc2)CC1`: 0%.
Regarding `COc1cc(NC(=O)c2sc(-c3ccc(Cl)cc3)cc2NC(=O)c2cccc(N(C)C)c2)ccc1OCCN1CCCC1`, the inhibition is 0%.
Molecule `CCN(C1CCCCC1)S(=O)(=O)c1ccc(OC)c(N2CCN(C(=O)C(Cl)(Cl)Cl)CC2)c1` had an inhibition of 3%.
`O=C(NCCCN1CCOCC1)c1cccc(Nc2nccc(Nc3ccc(Oc4ccccc4)cc3)n2)c1`: the inhibition was 0%.
The molecule `CCC(=O)N(c1ccccc1)C1CCN(CCCC(NC(=O)c2cc(C(F)(F)F)cc(C(F)(F)F)c2)c2ccc(Cl)c(Cl)c2)CC1` (stereo not given) returned an inhibition of 0%.
Under `O=C(/C=C/c1ccc(-c2nc3ccc(Cl)cc3[nH]2)cc1)NC1CCN(Cc2ccccc2)CC1` stands 0%; under `CN(C)c1ccc(-c2csc(C(=O)NC3CCN(CCC(C)(C)C)C3)c2)cc1` (stereo not given), 2%; under `NC(=O)c1cccc(C(=O)Nc2cccc(-c3cccc(-c4nc5cc(F)ccc5[nH]4)c3)c2)c1`, 1%.
